Results: the supplement of paper PMC10849652
About 7,900 targets were measured; listed, in parts, are those with a hit and a random draw of the rest. About 0.6% of all pairs of compound and target were hits. A number with no mark means an inactive call.

How the values were obtained:
Assay in all cases: log2 fold change, soluble protein after heating vs DMSO (PISA); higher = thermal stabilisation; K562 cells, 10 uM, 30 min; active = over 0.2 and 3.5 SD of the protein, either way, in both replicates (recomputed)
[1] = compound: NC(=O)Nc1cc(-c2cccc(F)c2)sc1C(=O)N[C@H]1CCCNC1
Summary of the method: (§1)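 For each measurement, 10 μM compound was applied for 30 min to K562 cells at 2×10^6 cells/mL. Aliquots were heated for 3 min across 48°C-58°C, pooled, and extracted in PBS with 0.5% NP-40 at 4°C; the supernatant after 21,000xg for 90 min was soluble protein. This was quantified by TMTpro 16plex LC-MS/MS with channel sums equalised, and thermal stability was reported relative to control samples from duplicates, on a log2 fold-change scale.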

[2] = compound: NC(=O)c1cnc(N[C@@H]2CCCC[C@@H]2N)nc1Nc1cccc(-n2nccn2)c1
Summary of the method: as §1

[3] = compound: NC1(c2ccc(-c3nc4ccn5c(=O)[nH]nc5c4cc3-c3ccccc3)cc2)CCC1
Summary of the method: as §1

[4] = compound: NCC(=O)Nc1ccc(-n2nc(C(F)(F)F)cc2-c2ccc3c(ccc4ccccc43)c2)cc1
Summary of the method: as §1

entinostat = compound: Nc1ccccc1NC(=O)c1ccc(CNC(=O)OCc2cccnc2)cc1 [entinostat]
Summary of the method: as §1

vorinostat = compound: O=C(CCCCCCC(=O)Nc1ccccc1)NO [vorinostat]
Summary of the method: as §1

citarinostat = compound: O=C(CCCCCCNC(=O)c1cnc(N(c2ccccc2)c2ccccc2Cl)nc1)NO [citarinostat]
Summary of the method: as §1

silmitasertib = compound: O=C(O)c1ccc2c(c1)nc(Nc1cccc(Cl)c1)c1ccncc12 [silmitasertib]
Summary of the method: as §1

[5] = compound: O=C1NC(=O)C(c2cnc3ccccn23)=C1c1cn2c3c(cc(F)cc13)CN(C(=O)N1CCCCC1)CC2
Summary of the method: as §1

[6] = compound: c1cc(OCCN2CCCCC2)cc(-c2n[nH]c3ccc(-c4nnc[nH]4)cc23)c1
Summary of the method: as §1

UniProt P51790, sequence (P51790 whole entry, looked up): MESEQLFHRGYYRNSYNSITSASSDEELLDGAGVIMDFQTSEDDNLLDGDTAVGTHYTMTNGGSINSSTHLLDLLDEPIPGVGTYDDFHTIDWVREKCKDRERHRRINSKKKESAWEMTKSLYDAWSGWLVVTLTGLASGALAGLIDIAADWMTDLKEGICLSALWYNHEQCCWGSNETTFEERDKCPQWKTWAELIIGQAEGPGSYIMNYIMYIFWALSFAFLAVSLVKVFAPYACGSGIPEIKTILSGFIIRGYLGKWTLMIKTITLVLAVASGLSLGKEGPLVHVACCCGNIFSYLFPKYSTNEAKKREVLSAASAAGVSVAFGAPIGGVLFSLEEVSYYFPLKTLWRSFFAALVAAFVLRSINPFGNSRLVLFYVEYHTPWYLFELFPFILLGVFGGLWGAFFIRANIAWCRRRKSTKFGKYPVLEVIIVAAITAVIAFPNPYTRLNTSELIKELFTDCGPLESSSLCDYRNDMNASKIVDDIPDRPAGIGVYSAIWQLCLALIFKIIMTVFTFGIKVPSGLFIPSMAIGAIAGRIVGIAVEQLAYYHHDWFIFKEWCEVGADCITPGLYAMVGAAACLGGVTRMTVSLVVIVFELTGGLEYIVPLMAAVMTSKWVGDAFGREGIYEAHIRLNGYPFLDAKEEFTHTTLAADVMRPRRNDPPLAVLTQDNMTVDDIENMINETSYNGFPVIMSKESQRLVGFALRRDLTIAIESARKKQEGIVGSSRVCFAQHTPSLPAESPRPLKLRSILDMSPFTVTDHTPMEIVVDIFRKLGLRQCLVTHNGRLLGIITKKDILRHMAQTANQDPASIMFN
UniProt Q9Y3X0, sequence (Q9Y3X0 whole entry, looked up): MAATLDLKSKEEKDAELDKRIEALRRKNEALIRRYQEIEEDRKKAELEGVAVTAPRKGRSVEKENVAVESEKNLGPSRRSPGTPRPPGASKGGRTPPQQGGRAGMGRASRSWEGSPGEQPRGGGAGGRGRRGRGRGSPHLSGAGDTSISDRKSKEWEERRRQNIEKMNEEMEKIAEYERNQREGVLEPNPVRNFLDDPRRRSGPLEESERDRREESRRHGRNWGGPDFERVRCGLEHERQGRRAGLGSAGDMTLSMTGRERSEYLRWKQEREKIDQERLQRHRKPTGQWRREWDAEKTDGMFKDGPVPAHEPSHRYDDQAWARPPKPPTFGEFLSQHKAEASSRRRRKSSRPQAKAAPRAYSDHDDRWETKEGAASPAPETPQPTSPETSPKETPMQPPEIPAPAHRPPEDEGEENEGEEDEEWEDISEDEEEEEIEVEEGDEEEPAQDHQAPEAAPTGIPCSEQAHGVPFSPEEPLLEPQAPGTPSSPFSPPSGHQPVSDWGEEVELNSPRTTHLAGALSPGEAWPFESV
UniProt P35219, sequence (P35219 whole entry, looked up): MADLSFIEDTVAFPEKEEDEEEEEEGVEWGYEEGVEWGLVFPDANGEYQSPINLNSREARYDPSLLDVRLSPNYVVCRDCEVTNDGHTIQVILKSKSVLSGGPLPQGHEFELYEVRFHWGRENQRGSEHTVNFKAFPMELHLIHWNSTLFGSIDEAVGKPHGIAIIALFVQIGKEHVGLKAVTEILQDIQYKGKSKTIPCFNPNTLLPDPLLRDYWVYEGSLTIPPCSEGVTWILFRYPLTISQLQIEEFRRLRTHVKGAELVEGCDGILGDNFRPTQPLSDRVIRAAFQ
UniProt O00748, sequence (O00748 whole entry, looked up): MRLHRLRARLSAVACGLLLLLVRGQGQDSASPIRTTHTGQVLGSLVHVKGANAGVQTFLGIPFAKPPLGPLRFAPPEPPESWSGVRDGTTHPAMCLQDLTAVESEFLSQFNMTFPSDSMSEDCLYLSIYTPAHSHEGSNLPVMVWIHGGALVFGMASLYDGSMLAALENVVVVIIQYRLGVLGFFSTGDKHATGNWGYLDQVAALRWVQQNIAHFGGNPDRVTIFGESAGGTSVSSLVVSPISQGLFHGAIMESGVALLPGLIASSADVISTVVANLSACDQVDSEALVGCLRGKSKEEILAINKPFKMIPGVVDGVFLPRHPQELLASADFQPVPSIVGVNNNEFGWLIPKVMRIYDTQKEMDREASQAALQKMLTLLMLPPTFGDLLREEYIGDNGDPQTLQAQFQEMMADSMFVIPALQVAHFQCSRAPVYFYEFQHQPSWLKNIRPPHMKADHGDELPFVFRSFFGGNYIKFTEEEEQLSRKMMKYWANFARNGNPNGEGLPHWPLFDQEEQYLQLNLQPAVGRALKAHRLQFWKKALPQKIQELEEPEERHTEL
UniProt Q00587, sequence (Q00587 whole entry, looked up): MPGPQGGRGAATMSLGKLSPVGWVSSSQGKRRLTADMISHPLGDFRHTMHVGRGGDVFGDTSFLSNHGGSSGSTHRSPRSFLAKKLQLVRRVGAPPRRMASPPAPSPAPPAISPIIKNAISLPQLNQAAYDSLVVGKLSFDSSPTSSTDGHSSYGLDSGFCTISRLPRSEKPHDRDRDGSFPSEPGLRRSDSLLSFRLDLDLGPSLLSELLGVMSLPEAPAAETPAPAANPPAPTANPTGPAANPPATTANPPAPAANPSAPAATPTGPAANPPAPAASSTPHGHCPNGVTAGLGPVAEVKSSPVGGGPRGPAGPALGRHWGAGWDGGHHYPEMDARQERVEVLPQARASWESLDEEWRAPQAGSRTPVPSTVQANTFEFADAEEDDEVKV
UniProt Q96G23, sequence (Q96G23 whole entry, looked up): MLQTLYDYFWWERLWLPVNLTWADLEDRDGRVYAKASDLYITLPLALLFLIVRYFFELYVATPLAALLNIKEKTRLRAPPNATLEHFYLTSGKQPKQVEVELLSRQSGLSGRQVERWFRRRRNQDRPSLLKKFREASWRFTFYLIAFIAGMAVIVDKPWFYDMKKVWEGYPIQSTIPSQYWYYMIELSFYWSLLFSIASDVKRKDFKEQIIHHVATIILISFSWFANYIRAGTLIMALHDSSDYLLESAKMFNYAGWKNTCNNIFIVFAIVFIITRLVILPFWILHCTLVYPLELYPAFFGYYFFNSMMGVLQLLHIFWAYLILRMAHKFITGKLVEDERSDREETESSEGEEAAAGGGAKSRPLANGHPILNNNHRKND
UniProt Q96KP4, sequence (Q96KP4 whole entry, looked up): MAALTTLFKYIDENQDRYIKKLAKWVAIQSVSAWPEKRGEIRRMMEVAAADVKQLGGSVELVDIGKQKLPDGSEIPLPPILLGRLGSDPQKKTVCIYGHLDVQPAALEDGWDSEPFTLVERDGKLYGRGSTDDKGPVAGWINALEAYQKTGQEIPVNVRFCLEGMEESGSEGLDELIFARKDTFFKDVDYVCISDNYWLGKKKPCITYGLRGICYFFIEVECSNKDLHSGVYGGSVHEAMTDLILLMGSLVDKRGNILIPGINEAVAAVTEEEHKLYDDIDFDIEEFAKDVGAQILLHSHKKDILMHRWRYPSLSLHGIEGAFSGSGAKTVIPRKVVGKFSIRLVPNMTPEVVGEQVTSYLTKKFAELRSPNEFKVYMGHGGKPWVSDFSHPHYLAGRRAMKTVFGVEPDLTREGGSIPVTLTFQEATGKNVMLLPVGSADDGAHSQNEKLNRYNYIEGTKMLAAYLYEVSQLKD
UniProt P19784, sequence (P19784 whole entry, looked up): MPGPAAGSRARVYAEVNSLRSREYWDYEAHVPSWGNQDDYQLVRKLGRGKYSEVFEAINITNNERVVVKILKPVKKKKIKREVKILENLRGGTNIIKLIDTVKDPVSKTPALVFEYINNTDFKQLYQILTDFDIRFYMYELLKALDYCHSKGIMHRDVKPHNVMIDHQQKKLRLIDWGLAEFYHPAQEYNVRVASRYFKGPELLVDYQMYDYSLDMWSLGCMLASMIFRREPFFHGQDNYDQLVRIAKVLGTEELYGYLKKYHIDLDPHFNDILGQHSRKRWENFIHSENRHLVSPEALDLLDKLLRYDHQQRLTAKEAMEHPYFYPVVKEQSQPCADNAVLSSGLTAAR
UniProt P20674, sequence (P20674 whole entry, looked up): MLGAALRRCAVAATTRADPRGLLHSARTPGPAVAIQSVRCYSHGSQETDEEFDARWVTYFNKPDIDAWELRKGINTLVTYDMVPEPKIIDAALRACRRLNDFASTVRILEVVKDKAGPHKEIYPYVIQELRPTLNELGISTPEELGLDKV
UniProt P35520, sequence (P35520 whole entry, looked up): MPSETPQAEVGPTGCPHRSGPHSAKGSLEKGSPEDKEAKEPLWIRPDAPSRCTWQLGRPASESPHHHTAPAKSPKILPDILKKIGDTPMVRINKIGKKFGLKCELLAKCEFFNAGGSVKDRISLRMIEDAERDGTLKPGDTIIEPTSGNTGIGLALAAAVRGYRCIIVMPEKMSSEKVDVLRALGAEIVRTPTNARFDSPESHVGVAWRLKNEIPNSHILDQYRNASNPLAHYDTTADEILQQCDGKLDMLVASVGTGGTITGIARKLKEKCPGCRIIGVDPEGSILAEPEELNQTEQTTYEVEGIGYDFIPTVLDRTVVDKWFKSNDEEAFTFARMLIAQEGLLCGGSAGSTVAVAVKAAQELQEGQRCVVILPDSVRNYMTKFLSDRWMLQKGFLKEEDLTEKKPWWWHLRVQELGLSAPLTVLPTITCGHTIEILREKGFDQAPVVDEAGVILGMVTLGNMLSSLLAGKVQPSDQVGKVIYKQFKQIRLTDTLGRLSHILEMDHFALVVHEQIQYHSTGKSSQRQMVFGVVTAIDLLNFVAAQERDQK
UniProt Q01459, sequence (Q01459 whole entry, looked up): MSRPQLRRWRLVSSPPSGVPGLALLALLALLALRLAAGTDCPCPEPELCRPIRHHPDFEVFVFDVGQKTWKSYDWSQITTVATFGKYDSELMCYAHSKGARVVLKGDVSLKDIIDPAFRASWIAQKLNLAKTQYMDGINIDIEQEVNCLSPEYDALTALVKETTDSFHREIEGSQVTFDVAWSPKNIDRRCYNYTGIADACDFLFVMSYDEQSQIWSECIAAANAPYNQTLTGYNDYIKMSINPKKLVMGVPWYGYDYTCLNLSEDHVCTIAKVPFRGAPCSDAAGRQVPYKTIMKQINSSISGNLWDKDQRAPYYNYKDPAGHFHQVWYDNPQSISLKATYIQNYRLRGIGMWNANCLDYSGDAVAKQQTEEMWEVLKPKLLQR

| Target | log2 fold change [1] | log2 fold change [2] | log2 fold change [3] | log2 fold change [4] | log2 fold change (entinostat) | log2 fold change (vorinostat) | log2 fold change (citarinostat) | log2 fold change (silmitasertib) | log2 fold change [5] | log2 fold change [6] |
| --- | --- | --- | --- | --- | --- | --- | --- | --- | --- | --- |
| CBS (UniProt P35520) | -0.008 | 0.006 | -0.025 | 0.016 | -0.033 | -0.031 | -0.058 | -0.038 | -0.027 | 0.027 |
| CNDP2 (UniProt Q96KP4) | -0.013 | -0.035 | -0.052 | 0.01 | -0.015 | -0.015 | 0.023 | -0.065 | -0.005 | 0.001 |
| CDC42EP1 (UniProt Q00587) | -0.272 | -0.258 | -0.399 | -0.063 | 0.1 | 0.158 | 0.108 | -0.04 | -0.118 | -0.138 |
| CCDC9 (UniProt Q9Y3X0) | 0.021 | 0.034 | 0.121 | 0.02 | -0.088 | -0.051 | -0.069 | -0.051 | 0.021 | -0.015 |
| CLCN7 (UniProt P51798) | -0.009 | -0.162 | -0.674 (active) | -0.048 | 0.07 | 0.054 | 0.107 | 0.036 | 0.021 | -0.078 |
| CDK5RAP1 (UniProt Q96SZ6) | -0.107 | 0.047 | -0.114 | 0.199 | -0.008 | -0.089 | -0.055 | 0.06 | -0.023 | -0.031 |
| CA8 (UniProt P35219) | 0.035 | -0.069 | -0.167 | -0.058 | 0.049 | 0.025 | 0.108 | 0.029 | -0.142 | -0.027 |
| COX5A (UniProt P20674) | 0.019 | 0.103 | 0.117 | 0.024 | 0.024 | -0.078 | -0.041 | -0.055 | -0.228 | -0.046 |
| COPS8 (UniProt Q99627) | 0.02 | 0.038 | -0.042 | 0.043 | 0.034 | 0.041 | 0.056 | 0.044 | -0.077 | 0.018 |
| CSNK2A2 (UniProt P19784) | -0.069 | 0.008 | -0.052 | 0.069 | -0.015 | 0.086 | 0.011 | 0.873 (active) | -0.076 | 0.022 |
| CTBS (UniProt Q01459) | 0.088 | -0.046 | -0.268 | -0.002 | 0.058 | -0.017 | -0.026 | -0.003 | 0.051 | -0.023 |
| CLCN3 (UniProt P51790) | -0.019 | -0.099 | -0.264 | -0.078 | -0.012 | -0.022 | 0.011 | 0.011 | 0.038 | -0.01 |
| CERS2 (UniProt Q96G23) | -0.015 | 0 | -0.103 | -0.019 | 0.04 | 0.057 | 0.035 | -0.018 | 0.027 | -0.087 |
| CHAMP1 (UniProt Q96JM3) | -0.034 | -0.136 | 0.007 | -0.031 | 0.001 | 0.137 | -0.007 | -0.02 | -0.051 | -0.078 |
| CES2 isoform 4 (UniProt O00748) | 0.116 | 0.017 | -0.051 | 0.095 | -0.083 | -0.017 | -0.083 | 0.076 | 0.027 | -0.016 |
